Source: PubChem
TGFb inhibitor: qHTS for Inhibitors of TGF-b; HepG2 CAGA-GFP TGF-b/SMAD3 reporter, GFP fluorescence, 18 h; TGF-beta stimulated, 500 pg/mL final; Potency, µM (series often up to 46.1 µM), for the others: at the top dose activity, negative = inhibition, most hits filed as inhibitors; actives 1.2% (n = 410,000); AID 588855, 2011; note: % is set by controls: 0 for no effect and ±100 for the full control effect; nearly all actives have a fitted effect of over 65% in size
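HEPG2 CAGA-GFP cells (1000/well, DMEM with 1% FBS) were pre-incubated 2 h at 37 degrees C, given compound by pin tool, then stimulated with TGF-beta at 500 pg/mL final for 18 h before per-cell GFP fluorescence imaging.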
Nrf2 ARE act: qHTS of Nrf2 Activators. actives 0.31% (n = 410,000). AREc32 ARE-luciferase reporter (MCF7-derived line), luminescence, 24 h. Potency, µM (titrated, usually from 46.1 µM), inactives show at the highest dose activation, actives largely listed as activators; note: % of control where 0% means no effect; nearly all actives have a fitted effect of over 65% in size
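AREc32 cells carrying an ARE-driven firefly luciferase, 1000 cells/well in OPTI-MEM with 5% FBS, dosed after overnight attachment and incubated 24 hr at 37 deg C. Steady-Glo luminescence read after 30 min at RT.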
Nrf2 block: Nrf2 qHTS screen for inhibitors. A549 ARE-Fluc reporter, luciferase luminescence, 18-24 h. Potency, µM (doses to about 46 µM), inactives show at the highest dose activity change, negative = inhibition, usual class: inhibitors. actives 2.1% (n = 360,000); note: % is set by controls: 0 for no effect and ±100 for the full control effect; nearly all actives have a fitted effect of over 60% in size
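Nrf2 function is reported as luminescence of an ARE-controlled luciferase in A549 cells. Compounds were tested at several concentrations, and a CellTiter-Fluor read on the same wells flagged cytotoxicity.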
HepG2 tox: qHTS for Inhibitors of TGF-b: Cytotox Counterscreen. Potency, µM (top dose mostly 46.1 µM), for inactives: at the top dose activity change, negative = cytotoxicity, usual class: cytotoxic. actives 0.76% (n = 410,000). AID 588856, 2011. HepG2 CAGA-GFP viability, ATP luminescence, 18 h
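HepG2 CAGA-GFP cells (1000/well, DMEM with 1% FBS) received compound, then TGF-beta at 500 pg/mL final, and were incubated 18 hours at 37 degrees C. Viability was read by CellTiter-Glo luminescence. Media-only wells were set as complete cell-killing and DMSO as no toxicity.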
A549 viability: Nrf2 qHTS screen for inhibitors: counterscreen for cytotoxicity; A549 ARE-Fluc cells, CellTiter-Fluor viability, 18-24 h; actives 0.16% (n = 390,000); Potency, µM (titrated, usually from 46 µM), for the others: at the highest dose activity change, negative = cytotoxicity, usual class: inhibitors; note: % is set by controls: 0 for no effect and ±100 for the full control effect
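A549 ARE-Fluc cells in 5% FBS OPTI-MEM, 5000 cells/well, rested 2 h then exposed to compounds in concentration-response for 18-24 h at 37 °C. Viability by CellTiter-Fluor fluorescence (Ex 405/Em 525) after 30 min; luciferase luminescence (BugLite, 15 min, RT) read afterwards.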
An asterisk follows results filed as active; ? = inconclusive; · = no result given; [ ] = another dose, or the depositor's remark. The list is not random: actives were taken first. Their share in the collection is about 3.6%. Calls come from the whole dose curve; as a rule, active = well fitted curve in the direction sought with a large enough effect; inconclusive = small, poorly fitted or top-dose-only effect, or another doubt; inactive = no such curve, though single readings can be large; an effect the other way counts as inactive or inconclusive. Potency is the fitted concentration of half-maximal effect.

SMILES	TGFb inhibitor	Nrf2 ARE act	Nrf2 block	HepG2 tox	A549 viability
CC(C)(C)OC(=O)NCCCCCNC(=O)c1[nH]cnc1C(=O)Nc1cccc(Cl)c1	1.0%	-0.2%	20.6µM*	-6.4%	?
COC(=O)c1sc(N)c(C(=O)OC)c1Cn1ncc(Cl)c(Cl)c1=O	-25.6%	?	0.9%	1.2%	0.5%
Cc1ccn2c(Nc3ccc4c(c3)OCCO4)c(-c3ccccc3O)nc2c1	15.0%	6.6%	2.7%	-6.8%	1.4%
CCc1nnc(NC(=O)/C=C/c2ccco2)s1	17.1%	4.47µM*	19.9%	-7.4%	?
Oc1ccc(N=Nc2ccc3ccccc3c2)cc1	?	10.1%	2.59µM*	-31.2%	-22.8%
COc1cccc(N2CCN(c3ncnc4c3cnn4-c3ccc(C)cc3C)CC2)c1	?	-5.3%	18.4µM*	-60.0%	?
CCOC(=O)C(C(=O)OCC)C(Nc1cccc(Br)c1)c1ccccc1 (centres undefined)	0.0%	?	18.4µM*	-56.6%	?
CCc1cc2c(NCC3CCCO3)nc(C)nc2s1 (centres undefined)	0.9%	2.1%	?	3.1%	-2.1%
CC(=O)N1CCN(c2ccnc3cc(Cl)ccc23)CC1	-4.5%	0.3%	?	-4.4%	2.4%
C/C(CC1CC(C)(C)OC1=O)=N\NC(N)=S (centres undefined)	1.2%	0.5%	1.3%	3.8%	1.8%
Cc1cccc(C(=O)Nc2ccc(C(=O)/C=C/c3ccncc3)cc2)c1	11.2µM*	-0.2%[9.22 µM]	6.0%	-52.0%	0.6%
O=C(NCc1cccnc1)C1CCCN(S(=O)(=O)c2cccc3nsnc23)C1 (centres undefined)	?	-0.6%	-10.3%	3.1%	-3.6%
CN(C)S(=O)(=O)c1cccc(NC(=O)c2ccc3nccnc3c2)c1	?	3.2%	5.8µM*	-6.1%	?
COc1cccc(-c2ccc3c(N)c(C(=O)Nc4ccc(C)c(F)c4)sc3n2)c1	0.6%	0.5%	-20.9%	-4.5%	?
Cc1nn2c(NCCN(C)C)c3c(nc2c1-c1ccccc1)CCCC3	11.2µM*	9.6%	-15.3%	-68.0%	-19.1%
C=C1SC(=Nc2ccccc2Cl)N(C(=O)c2sc3ccccc3c2Cl)C1(C)C	?	8.1%	-3.5%	-1.4%	0.9%
CN(CC(=O)Nc1ccc(Cl)c(C(F)(F)F)c1)C(=O)C1CCN(C(=O)c2ccc(Cl)cc2)CC1	?	-0.7%	23.1µM*	-34.1%	?
C=CCN1C(=O)c2ccc(C(=O)OCC(=O)Nc3ccccc3OC)cc2C1=O	11.5%	-0.4%	1.7%	8.9%	-3.1%
Cc1ccc2c(c1)C1(SCCS1)C(=O)N2	-8.4%	4.7%	·	-12.8%	11.5%
CCCCOc1c(Cl)cc(C(=O)N(Cc2ccc(C)o2)C2CCS(=O)(=O)C2)cc1Cl (centres undefined)	?	-0.2%	-13.3%	-94.5%	-2.1%
Cc1ccc2nc(-c3ccc(Cl)cc3)c(CC3CCCCC3)n2c1	-29.1%	11.5%	·	-42.3%	·
CC(=O)O[C@]1(C(C)=O)CC[C@H]2[C@@H]3C=C(Cl)C4=CC(=O)CC[C@]4(C)[C@H]3CC[C@@]21C	4.0%	11.0%	?	-8.6%	1.2%
Cc1cc(=O)c2ccc(C(F)(F)F)cc2[nH]1	-17.1%	0.3%	-13.7%	-68.9%	-7.6%
COCCNc1nc(NCc2ccccc2F)c2sccc2n1	-0.5%	6.2%	·	-37.0%	·
Cc1onc(-c2ccccc2)c1C(=O)N/N=C/c1ccc([N+](=O)[O-])s1	?	-0.2%	?	10µM*	?
SMILES	TGFb inhibitor	Nrf2 ARE act	Nrf2 block	HepG2 tox	A549 viability
CCC(CO)[n+]1c(C)cc(/C=C2\Sc3ccccc3N2Cc2ccccc2)cc1C (centres undefined)	0.0%	-0.9%	14.6µM*	-17.4%	?
CCC(=O)OCCNc1cc(SCCC(=O)OC)c2nonc2c1[N+](=O)[O-]	?	16.2%	1.3%	-75.4%	-24.4%
Cc1cc(N2CCCC2)ccc1NC(=O)COc1cccc(C(F)(F)F)c1	?	-1.1%	5.8µM*	-36.0%	-19.5%
Cc1cc(/C=N/n2cnnc2)c(C)n1-c1ccc(OCc2ccccc2F)cc1	11.2µM*	6.7%	?	12.6µM*	?
Cc1ccc(C(=O)Nc2ccc(N3CCN(C(=O)c4ccco4)CC3)cc2)c(Cl)c1	?	0.2%	?	-5.8%	-0.6%
Clc1ccccc1NN=Cc1ccccn1	2.8%	7.08µM*	·	-33.8%	·
Cc1ccc(C2N(c3ccccc3)C(=S)N3CCCN23)cc1 (centres undefined)	-0.6%	0.1%	-25.6%	-14.2%	-3.5%
CC(=O)OC1(C(C)=O)CCC2C3CC(C(F)(F)F)C4=CC(=O)CCC4(C)C3CCC21C (centres undefined)	-5.5%	7.08µM*	-14.1%	-10.7%	-6.0%
Cn1c(=O)n(C)c2cc(NS(=O)(=O)c3ccc(C(C)(C)C)cc3)c(NCc3ccccc3)cc21	?	18.7%	10.3µM*	-42.0%	?
CN(C)S(=O)(=O)c1cccc(-c2nn(-c3ccccc3)cc2/C=C(\C#N)c2nc3ccccc3[nH]2)c1	-8.2%	0.3%	?	4.5%	-10.6%
Cc1cc(S(=O)(=O)Nc2cc3c(cc2NCc2ccccc2)n(C)c(=O)n3C)ccc1F	7.4%	12.6µM*	?	-20.6%	1.1%
COc1ccc(CNC(=O)c2ccc(-c3nc(CSc4ccccc4)c(C)o3)cc2)cc1	?	-0.2%	18.2%	10µM*	3.5%
CC(C)Oc1ccc(C(=O)Nc2ccc(NC(=O)c3ccco3)c(Cl)c2)cc1	-22.8%	0.6%	?	1.5%	-7.8%
Clc1ccc(-c2nc3cnccn3c2Nc2ccc3c(c2)OCO3)cc1	?	-0.7%	23.1µM*	-27.2%	?
Cc1ncc2c(c1OC(=O)c1ccc([N+](=O)[O-])cc1)COC(C)(C)OC2	1.5%	0.5%	16.7%	-1.6%	-3.1%
COC(=O)C(NC(C)=O)(Nc1nc2ccc(S(C)(=O)=O)cc2s1)C(F)(F)F (centres undefined)	4.3%	-0.1%	-11.0%	-34.9%	0.5%
Cc1nc(C)c(-c2ccnc(/N=C/NO)n2)s1	-4.1%	-0.7%	-14.1%	-3.1%	5.9%
COc1ccc(NC(=O)N(Cc2cc3cc(C)ccc3[nH]c2=O)CC2CCCO2)cc1 (centres undefined)	-18.8%	0.2%	-2.4%	-18.1%	-20.6%
CCO/C=N/Nc1nc(C(F)(F)F)nc2c1cnn2Cc1ccccc1	?	-0.2%	23.1µM*	-96.6%	-19.4%
O=C(CSc1ccc(-c2cccs2)nn1)Nc1ccccc1	8.6%	5.3%	18.4µM*	-0.7%	0.2%
O=[N+]([O-])c1ccc(C2=Nn3c(Cn4nnc5ccccc54)nnc3SC2)cc1	0.0%	-0.2%	-19.2%	-65.2%	1.7%
CCOC(=O)[C@H]1[C@H]2COc3ccc(Cl)cc3[C@@H]2N2C(=O)c3ccc(F)cc3NC(=O)[C@@]12C	?	3.5%	23.1µM*	-11.7%	-8.3%
CCc1cc(C=C(Cl)Cl)oc(=O)c1C	4.3%	14.1µM*	-13.6%	4.9%	-19.9%
CC1=C(C(=O)N(C(C)C)C(C)C)CC(CC(=O)NCc2cccs2)C(=O)N1Cc1ccc(C(C)(C)C)cc1 (centres undefined)	?	3.9%	·	15.8µM*	·
